Pf growth 96h: inhibits malaria parasite growth, 96 h; actives 6.9% (n = 320,000); Potency, µM (doses to about 28.7 µM), inactives show at the top dose activity change, negative = inhibition, usual class: inhibitors; P. falciparum luciferase reporter growth, 96 h; further: potency means the concentration at half of the fitted maximal effect; on the % scale 0 is the no-effect control and ±100 the full control effect
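Infected RBCs, 2% Hct / 0.05% parasitemia final; luciferase-reporter P. falciparum; cpd 96 h, 37 C, 5% CO2; luciferase detection reagent; luminescence.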
HCV inhibitor: blocks hepatitis C virus; Huh7.5.1 HCVcc-Cre infection, luciferase reporter, 44 h; actives 3.4% (n = 340,000); Potency, µM (titrated, usually from 41.8 µM), for the others: at the highest dose activity change, negative = inhibition, most hits filed as inhibitors; further: potency means the concentration at half of the fitted maximal effect; on the % scale 0 is the no-effect control and ±100 the full control effect
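Infectious HCV cell culture screen: compound-treated cells (1,000/well, pre-plated 4 h) are infected with HCVcc-Cre at roughly 0.5 moi and grown 44 h. Infection is quantified by luciferase signal after 15 min substrate incubation at room temperature.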
HCMV inh: blocks human cytomegalovirus replication; HFF cells, HCMV-luciferase reporter, 72 h; stronger effect = lower value; activity change, negative = inhibition, % at 57.5 µM; actives 4.5% (n = 410,000); AID 1259415; in the data active means activity change below about -60%; inconclusive means no clear call, values can overlap the other calls; inactive means above about -39%; further: on the % scale 0 is the no-effect control and ±100 the full control effect
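Steps: HFFs plated, 16 h 37C; compounds added; HCMV-luciferase added to MOI 1 PFU/cell; 72 h 37C; OneGlo reagent, 5 min room temperature; luminescence read, normalized to controls.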
Cycloheximide cs: counter-screen for Shiga toxin inhibitors: cycloheximide protein synthesis inhibition. cell reporter, cycloheximide protein synthesis inhibition counterscreen. max response, %. actives 12% (n = 300,000); in the data active means max response mostly above about 13%, no sharp cut-off; inactive means mostly below about 14%; further: read at 38.3 µM for the half of the compounds with a filed dose; 0% is about no effect
Shiga toxin inh: Shiga toxin inhibition; Vero cells, Shiga toxin protein synthesis inhibition reporter; inhibition, % at 38.7 µM; actives 9.2% (n = 290,000); AID 2315; in the data active means inhibition mostly above about 28%, no sharp cut-off; inactive means mostly below about 43%; further: 0% is about no effect
Pf growth 48h: P. falciparum growth inhibition at 48 hours (one generation); P. falciparum luciferase growth in erythrocytes, 48 h; Potency, µM (titrated, usually from 28.7 µM), for the others: at the top dose activity change, negative = inhibition, usual class: inhibitors; actives 5.9% (n = 310,000); further: potency means the concentration at half of the fitted maximal effect; on the % scale 0 is the no-effect control and ±100 the full control effect
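Luminescence readout; reporter = integrated firefly luciferase in P. falciparum. RBC culture at 2% hematocrit, 0.1% parasitemia final, 37 C/5% CO2; decreased signal taken as growth inhibition.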
Numbers without * were called inactive; i = inactive; u = inconclusive; x = not tested or not shown; + = active, no number; [ ] = dose if it differs, or a comment. Hits are enriched below; roughly 21% of the tested compounds scored in any of these assays. Unless noted, the call rests on the fitted dose curve; in most records, active means well fitted inhibition curve with a large enough effect; inconclusive means small, poorly fitted or top-dose-only effect, or another doubt; inactive means no such curve, though single readings can be large or run the other way.

SMILES | Pf growth 96h | HCV inhibitor | HCMV inh | Cycloheximide cs | Shiga toxin inh | Pf growth 48h
O=C(NCCN1CCOCC1)C1CCCN(S(=O)(=O)c2ccc(F)cc2)C1 (stereo not given) | 32% | -5% | 29 | -2 | -7 | 5%
COCCCNC(=O)Cn1cnc2sc(C)c(S(=O)(=O)N3CC(C)CC(C)C3)c2c1=O (stereo not given) | u | 5% | x | -5 | -4 | 10%
CCCn1c(NC(=O)C2CCN(S(=O)(=O)c3cccs3)CC2)nc2ccccc21 | 71% | 14µM* | -62* | 0 | -22 | 10µM*
CN(Cc1ccccc1O)CC1CCCN(CCc2ccc(Cl)cc2)C1 (stereo not given) | -14% | 10µM* | 6 | -3 | -3 | 10µM*
O=C(NNC(=S)Nc1ccccc1)c1ccc(O)cc1 | i | 23% | 5 | 45* | 73* | 20%
O=C(Nc1cccc(S(=O)(=O)N2CCCCCC2)c1)C1CCN(C(=O)c2ccc(F)cc2)CC1 | u | u | -18 | x | x | u
CCOc1ccccc1N1CCN(C(=O)NCc2ccc(Cl)cc2)CC1 | 5% | -5% | -35 | -4 | -1 | -16%
O=C(Nc1ccnn1C1CCN(Cc2ccc(Cl)cc2)CC1)C1CCCC1 | u | -13% | -25 | -3 | -5 | 3%
c1ccc(-c2cc3ccccc3[nH]2)cc1 | 199% | u | -65* | 33* | 37* | 93%
Cc1ccc(NS(=O)(=O)c2c(C(=O)N3CCCCCC3)c(C)n(C)c2C)cc1C | 20% | 2% | -21 | -4 | -5 | -4%
C#CCOCCOCCOCCNc1nc(N2CCN(C(=O)CCCCCCCCCCNC(=O)[C@H](CCCCN)n3cc(C)nn3)CC2)nc(N2CCN(C(=O)CCCCCCCCCCNC(=O)[C@@H]([C@H](C)O)n3cc(C)nn3)CC2)n1 | 1.2µM* | 2.8µM* | x | x | x | 2.1µM*
O=C(c1ccc2ccccc2c1)N1CCN(Cc2ccccc2)CC1 | 80% | -21% | u | 28* | 82* | 63%
Cn1c(=O)c(-c2cc(Br)ccc2N)nc2ccccc21 | -24% | -20% | 168 | 33* | 60 | x
COc1ccc(-c2nnc(SCC(=O)Nc3nncs3)o2)cc1 | 18% | -6% | -18 | 11 | 22 | 9%
COC(=O)CN1C(=S)N(c2ccc(F)cc2)C(=O)C1CC(=O)Nc1ccc(F)cc1 (stereo not given) | u | 15% | 20 | -2 | 11 | 10µM*
CCc1ccc2c(c1)cc(CN(C(=S)Nc1ccc(Cl)cc1)C1CC1)c1nnnn12 | u | -16% | -23 | 4 | 11 | 2.9µM*
Cc1ccc2c(=O)[nH]c(Nc3nc(C)cc(-c4ccccc4)n3)nc2c1 | u | -2% | -29 | 7 | 8 | u
Cc1ccc(NP(=O)(Nc2ccc(C)cc2)Nc2ccc(C)cc2)cc1 | u | u | 20 | 10 | 6 | 12µM*
COCCOc1ccc(C(F)(F)F)cc1NC(=O)Cc1ccc(S(=O)(=O)N2CCOCC2)s1 | 8.3µM* | u | -21 | x | x | 12µM*
O=C(Nc1c(C(=O)N2CCN(c3ccc(F)cc3)CC2)oc2ccccc12)c1c(F)cccc1F | x | x | -21 | x | x | x
C[C@H](CO)N1C[C@H](C)[C@@H](CN(C)C(=O)Cc2ccccc2)OCc2cn(nn2)CCCC1=O | x | x | 9 | x | x | x
CC(=O)N1CCN(C(=O)c2ccccc2NS(=O)(=O)c2ccc(F)cc2)CC1 | -28% | 11% | -5 | x | x | -22%
CC(=O)c1cccc(NC(=O)c2noc3c2CCc2ccccc2-3)c1 | -29% | 14% | 13 | 35* | 66* | i
COc1cccc(NC(=O)CN2C(=O)C3(SCC(=O)N3c3cc(C)cc(C)c3)c3ccccc32)c1 (stereo not given) | x | x | 6 | x | x | x
Cc1ccc(O)c(-c2ccnc3cc(-c4ccc(Cl)cc4)nn23)c1 | x | x | 6 | x | x | x
SMILES | Pf growth 96h | HCV inhibitor | HCMV inh | Cycloheximide cs | Shiga toxin inh | Pf growth 48h
CN(c1ccccc1)c1ncccn1 | x | 16% | 7 | x | x | x
Nc1cc(-c2nc3ncccc3o2)ccc1Cl | -6% | 38% | 175 | 59* | 60* | 106%
O=C(/C=C/c1ccc(F)cc1)c1ccc(N2CCOCC2)cc1 | 43% | 18% | 21 | 4 | 14 | 117%
CC(C)OC(=O)c1c(NC(=O)C2c3ccccc3Oc3ccccc32)sc2c1CCCC2 | x | x | -8 | x | x | x
Cc1c(C(=O)N(C)c2cccc(Cl)c2)cnn1-c1ccccc1 | u | -13% | 35 | 39* | 60* | 9.3µM*
Cc1ccc(Sc2c(C)nn(C(C)(C)C)c2OC(=O)CC(C)C)cc1 | x | x | 3 | x | x | x
COC(=O)c1cnc2ccccc2n1 | 17% | -27% | 15 | 16* | 29 | -4%
Cc1nn(Cc2ccccc2)c2ncccc12 | u | 24% | 3 | -1 | -15 | u
O=C(COC(=O)C1CCC1)NCc1ccccc1 | -8% | 3% | 6 | x | x | -2%
O=C(NC1CCCC1)c1ccc(CSc2nc3cccnc3n2Cc2ccccc2F)cc1 | x | x | 0 | x | x | x
Cc1nc2cc(NC(=O)Nc3ccccc3Cl)ccc2n1C | 0% | u | 86 | 13* | 28* | -26%
Cc1cc(NS(=O)(=O)c2ccc(NC(=O)/C=C/c3ccccc3Cl)cc2)no1 | 48% | 8% | 27 | -2 | -4 | -11%
COc1ccc(-c2n[nH]c(=S)n2-c2ccc3c(c2)OCCO3)cc1OC | 26% | u | 5 | 23* | 50* | u
O=C(N/N=C/c1cc(Br)c(O)c(Br)c1)c1cc2c(ccc3ccccc32)o1 | 13µM* | 0% | -23 | 9 | 7 | -17%
COc1ccc(-c2c(C)oc3c(CN4CCCCC4C)c(O)ccc3c2=O)cc1OC (stereo not given) | 12µM* | -16% | -11 | -3 | -2 | u
CCCCC(C(=O)NC1CCCC1)N(C(=O)c1snc(C(N)=O)c1N)c1ccc(C)cc1 (stereo not given) | 49% | -15% | u | -2 | -4 | u
O=C(NCc1ccco1)c1ccccc1 | 2% | 15% | 38 | 0 | -3 | 8%
Cc1ccc(-n2c(SCC(=O)Nc3cc(S(=O)(=O)N4CCOCC4)ccc3Cl)nc3ccccc3c2=O)cc1 | 2.9µM* | -13% | u | 4 | -21 | 10µM*
O=c1cc(O)c2sc3nc4c(c(C(F)(F)F)c3c2[nH]1)CCCCC4 | 3% | 8% | -33 | -2 | -2 | 2.1µM*
CCc1ccc(NC(=O)c2noc(C(C)C)c2[N+](=O)[O-])cc1 | 14% | -17% | u | 48* | 151* | u
CCC(=O)Nc1cc(C(=O)OCC(=O)c2ccccc2)ccc1C | 261% | 20% | -5 | 53* | + | 229%
Cc1cc(OC(C)C(=O)N(Cc2ccc(N(C)C)cc2)Cc2ccco2)ccc1Cl (stereo not given) | x | x | -17 | x | x | x
CCC[C@@H](O)c1cc2cc(OC)c(OC)cc2c(=O)o1 | 2.6µM* | -17% | -15 | x | x | 0%
